Measured values as given in ChEMBL document CHEMBL2218924, “A broad activity screen in support of a chemogenomic map for kinase signalling research and drug discovery” (Biochem J, 2013).

Key:
[1] = molecular target: T1, Muscle, skeletal receptor tyrosine-protein kinase (Homo sapiens) (UniProt O15146); conditions: at 1 µM
T1 sequence (whole entry): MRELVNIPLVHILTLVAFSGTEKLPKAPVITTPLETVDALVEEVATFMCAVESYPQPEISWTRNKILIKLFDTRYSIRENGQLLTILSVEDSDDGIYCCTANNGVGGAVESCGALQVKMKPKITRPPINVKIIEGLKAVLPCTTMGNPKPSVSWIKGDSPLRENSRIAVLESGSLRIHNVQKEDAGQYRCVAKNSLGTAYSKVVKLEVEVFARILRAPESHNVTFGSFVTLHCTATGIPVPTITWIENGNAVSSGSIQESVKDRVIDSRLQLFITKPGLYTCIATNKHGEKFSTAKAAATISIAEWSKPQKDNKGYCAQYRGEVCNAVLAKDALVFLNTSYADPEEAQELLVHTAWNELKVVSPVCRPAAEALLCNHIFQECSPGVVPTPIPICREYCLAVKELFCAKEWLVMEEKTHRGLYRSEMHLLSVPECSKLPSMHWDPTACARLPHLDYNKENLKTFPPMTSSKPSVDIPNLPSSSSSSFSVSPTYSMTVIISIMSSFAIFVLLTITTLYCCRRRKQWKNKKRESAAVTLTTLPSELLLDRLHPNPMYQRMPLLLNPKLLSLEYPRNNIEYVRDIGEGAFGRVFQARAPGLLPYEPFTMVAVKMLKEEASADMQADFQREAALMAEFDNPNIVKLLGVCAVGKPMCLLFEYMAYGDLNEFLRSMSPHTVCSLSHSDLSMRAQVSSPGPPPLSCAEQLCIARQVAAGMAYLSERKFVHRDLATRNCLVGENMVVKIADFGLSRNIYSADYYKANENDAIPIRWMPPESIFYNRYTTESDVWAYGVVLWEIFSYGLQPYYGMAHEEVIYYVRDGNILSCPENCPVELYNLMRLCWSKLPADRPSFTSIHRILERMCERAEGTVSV

[2] = molecular target: T1, Muscle, skeletal receptor tyrosine-protein kinase (Homo sapiens); conditions: at 10 µM
[3] = molecular target: T2, Serine/threonine-protein kinase Nek11 (Homo sapiens) (UniProt Q8NG66); conditions: at 1 µM
T2 sequence (whole entry): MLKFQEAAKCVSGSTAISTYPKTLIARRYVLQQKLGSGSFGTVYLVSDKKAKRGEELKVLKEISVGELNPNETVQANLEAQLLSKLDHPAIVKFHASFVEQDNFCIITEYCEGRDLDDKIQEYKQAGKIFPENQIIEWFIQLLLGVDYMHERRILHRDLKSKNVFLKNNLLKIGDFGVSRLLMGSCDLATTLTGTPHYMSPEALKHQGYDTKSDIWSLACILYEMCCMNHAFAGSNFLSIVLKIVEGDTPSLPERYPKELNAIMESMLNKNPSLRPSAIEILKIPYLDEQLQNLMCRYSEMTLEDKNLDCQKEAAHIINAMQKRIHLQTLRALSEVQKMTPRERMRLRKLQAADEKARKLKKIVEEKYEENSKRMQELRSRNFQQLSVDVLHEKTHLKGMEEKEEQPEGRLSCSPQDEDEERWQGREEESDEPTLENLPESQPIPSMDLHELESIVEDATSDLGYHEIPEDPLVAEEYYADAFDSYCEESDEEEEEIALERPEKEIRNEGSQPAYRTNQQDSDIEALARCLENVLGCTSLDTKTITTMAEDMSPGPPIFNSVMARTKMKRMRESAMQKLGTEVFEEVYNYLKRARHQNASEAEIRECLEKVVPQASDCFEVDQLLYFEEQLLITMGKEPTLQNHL

[4] = molecular target: T2, Serine/threonine-protein kinase Nek11 (Homo sapiens); conditions: at 10 µM
[5] = molecular target: T3, Serine/threonine-protein kinase Nek2 (Homo sapiens) (UniProt P51955); conditions: at 1 µM
T3 sequence (whole entry): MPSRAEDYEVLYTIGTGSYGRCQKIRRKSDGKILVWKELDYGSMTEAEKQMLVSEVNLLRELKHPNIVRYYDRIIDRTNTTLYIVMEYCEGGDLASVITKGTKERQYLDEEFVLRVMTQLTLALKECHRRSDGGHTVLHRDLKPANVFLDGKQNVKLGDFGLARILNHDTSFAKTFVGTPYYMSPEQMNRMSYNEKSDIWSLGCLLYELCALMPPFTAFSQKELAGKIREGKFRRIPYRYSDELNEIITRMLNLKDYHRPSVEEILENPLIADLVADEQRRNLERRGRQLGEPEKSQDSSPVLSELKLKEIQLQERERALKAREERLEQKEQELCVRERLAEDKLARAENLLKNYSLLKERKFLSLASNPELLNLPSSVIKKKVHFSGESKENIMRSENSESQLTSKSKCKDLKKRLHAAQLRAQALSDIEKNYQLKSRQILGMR

[6] = molecular target: T3, Serine/threonine-protein kinase Nek2 (Homo sapiens); conditions: at 10 µM
[7] = molecular target: T4, Serine/threonine-protein kinase Nek3 (Homo sapiens) (UniProt P51956); conditions: at 10 µM
T4 sequence (whole entry): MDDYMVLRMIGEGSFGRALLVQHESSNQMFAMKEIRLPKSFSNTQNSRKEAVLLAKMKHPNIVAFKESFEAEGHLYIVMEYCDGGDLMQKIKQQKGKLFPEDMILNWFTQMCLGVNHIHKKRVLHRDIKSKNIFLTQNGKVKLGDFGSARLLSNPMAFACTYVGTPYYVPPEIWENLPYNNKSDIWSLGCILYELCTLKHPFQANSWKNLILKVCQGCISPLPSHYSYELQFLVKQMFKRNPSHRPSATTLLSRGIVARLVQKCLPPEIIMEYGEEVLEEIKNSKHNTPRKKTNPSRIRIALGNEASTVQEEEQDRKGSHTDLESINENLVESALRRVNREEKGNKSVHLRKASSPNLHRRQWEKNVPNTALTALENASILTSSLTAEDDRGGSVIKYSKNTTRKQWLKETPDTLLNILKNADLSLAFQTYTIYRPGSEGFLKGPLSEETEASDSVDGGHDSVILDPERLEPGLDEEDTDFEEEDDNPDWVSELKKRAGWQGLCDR

[8] = molecular target: Serine/threonine-protein kinase tousled-like 2 (Homo sapiens) (UniProt Q86UE8); conditions: at 1 µM
Sequence of Serine/threonine-protein kinase tousled-like 2 (Homo sapiens) (Q86UE8 whole entry, looked up): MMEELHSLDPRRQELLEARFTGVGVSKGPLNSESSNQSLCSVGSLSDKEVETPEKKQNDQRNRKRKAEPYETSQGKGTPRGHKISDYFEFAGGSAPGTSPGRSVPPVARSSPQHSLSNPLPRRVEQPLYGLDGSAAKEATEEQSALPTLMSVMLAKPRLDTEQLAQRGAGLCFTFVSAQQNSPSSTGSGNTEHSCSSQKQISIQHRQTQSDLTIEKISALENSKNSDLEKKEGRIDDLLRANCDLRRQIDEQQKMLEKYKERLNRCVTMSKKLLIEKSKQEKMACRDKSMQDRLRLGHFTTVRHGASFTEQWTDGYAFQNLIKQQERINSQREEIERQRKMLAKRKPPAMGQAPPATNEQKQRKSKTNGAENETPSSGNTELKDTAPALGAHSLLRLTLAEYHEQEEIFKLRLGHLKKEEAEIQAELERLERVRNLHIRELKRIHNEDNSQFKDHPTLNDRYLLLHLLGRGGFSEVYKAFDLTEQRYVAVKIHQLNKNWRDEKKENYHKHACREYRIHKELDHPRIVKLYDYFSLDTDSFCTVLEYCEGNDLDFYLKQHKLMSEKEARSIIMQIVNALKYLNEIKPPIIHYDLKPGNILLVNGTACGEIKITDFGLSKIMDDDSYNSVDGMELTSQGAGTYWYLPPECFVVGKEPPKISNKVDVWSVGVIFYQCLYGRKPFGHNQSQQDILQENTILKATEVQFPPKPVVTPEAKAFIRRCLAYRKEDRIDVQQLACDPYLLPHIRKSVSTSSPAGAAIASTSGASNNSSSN

[9] = molecular target: Serine/threonine-protein kinase tousled-like 2 (Homo sapiens) (UniProt Q86UE8); conditions: at 10 µM
[10] = molecular target: T4, Serine/threonine-protein kinase Nek3 (Homo sapiens); conditions: at 1 µM

SMILES | residual activity [1] [%] | residual activity [2] [%] | residual activity [3] [%] | residual activity [4] [%] | residual activity [5] [%] | residual activity [6] [%] | residual activity [7] [%] | residual activity [8] [%] | residual activity [9] [%] | residual activity [10] [%]
O=c1cc(N2CCOCC2)oc2c1ccc1ccccc12 | 100 | 87 | 98 | 75 | 79 | 84 | 79 | 101 | 92 | 
O=C1Nc2ccc(Cl)cc2/C1=C/c1cc(Cl)c(O)c(Cl)c1 | 81 | 23 | 52 | 65 | 88 | 89 | 84 |  | 87 | 115
CCCCc1c(-c2ccc(O)cc2)[nH]c2nccnc12 | 81 | 62 | 80 | 88 |  |  | 79 | 91 | 80 | 88
O=C(NC(NC(=S)Nc1ccc(F)c([N+](=O)[O-])c1)C(Cl)(Cl)Cl)C(c1ccccc1)c1ccccc1 (stereo not drawn) | 85 | 98 | 86 | 49 | 90 | 88 | 89 | 99 | 94 | 94
CSc1nc(-c2ccc(F)cc2)c(-c2ccnc(NC(C)c3ccccc3)c2)[nH]1 (stereo not drawn) | 98 | 81 | 83 | 54 | 99 | 102 | 90 |  |  | 95
Nc1n[nH]c2nc3ccccc3nc12 | 76 | 87 | 70 | 80 | 115 | 81 | 83 | 91 | 81 | 80
CCCCc1c(-c2ccc(OC)cc2)[nH]c2nccnc12 | 88 | 87 | 80 | 81 |  | 83 |  | 87 | 86 | 87
NCCNc1ncc(C(N)=O)c(Nc2cccc(C(F)(F)F)c2)n1 | 107 | 75 | 71 | 80 |  |  | 78 |  |  | 106
O=C1NC(=O)c2c1c1c3ccccc3[nH]c1n1cncc21 | 72 | 55 | 36 | 34 | 77 | 63 | 86 | 74 | 58 | 77
CN(C)S(=O)(=O)c1ccc2c(c1)/C(=C/c1cc3c([nH]1)CCCC3)C(=O)N2 | 53 | 47 | 47 | 63 | 97 | 100 | 94 | 98 | 95 | 88
CC(C)c1nn(-c2c(Cl)cccc2Cl)c2nc(Cc3ccc(OCCO)cc3)[nH]c(=O)c12 | 96 | 87 | 63 | 70 | 90 | 87 | 89 | 80 | 37 | 86
